# Assay results reported in PubChem BioAssay AID449734 (Southern Research Specialized Biocontainment Screening …, 2010).
# Values without a mark were called inactive. The rule behind the calls is not given here.
# Experiment: S. typhi GFP reporter counter-screen inhibition, late-stage follow-up, counter-screen for PhoP regulon inhibitor project, round 4, purified and synthesized compounds (AID 449734)
# Conditions: fluorescence, 4 h; series mostly up to 150 µM; inhibition: at the top concentration
row,Compound,inhibition [%]
1,S=C(NCc1ccc(Cl)cc1)Nc1ccccc1Br,16.4
2,N#Cc1ccc(CN2CCCN(C(=O)Nc3ccc(Cl)cc3)C2)cc1,-2.57
3,FC(F)(F)c1ccccc1NC(=S)NCc1ccc(Cl)cc1,-7.95
4,O=C(Nc1ccc(Cl)cc1)N1CCCN(Cc2cccc(Br)c2)C1,-5.63
5,CN1CCN(C(=S)NCc2ccc(Cl)cc2)CC1,8.07
6,S=C(NCc1ccc(Cl)cc1)Nc1ccccn1,13.4
7,S=C(NCc1ccc(Cl)cc1)NC1CCOCC1,-9.07
8,COc1cccc(CNC(=S)Nc2ccncc2)c1,-2.42
9,S=C(NCc1ccccc1)NCc1ccc(Cl)cc1,-13.1
10,S=C(NCc1ccc(Cl)cc1)Nc1ccccc1I,12.1
11,O=C(NC1CCCCC1)N1CCCN(Cc2ccccc2F)C1,6.2
12,O=C(Nc1ccc(Cl)cc1)N1CCN(Cc2ccccc2F)C1,3.54
13,S=C(NCc1ccc(Cl)cc1)Nc1ccc(I)cc1,11
14,FC(F)(F)c1ccc(NC(=S)NCc2ccc(Cl)cc2)cc1,-2.86
15,S=C(NCc1ccc(Cl)cc1)NN1CCOCC1,12.6
16,Cc1ccccc1NC(=O)N1CCCN(Cc2ccccc2F)C1,-6.81
17,S=C(NCc1ccc(Cl)cc1)NC1CCCCC1,7.75
18,S=C(NCc1ccc(Cl)cc1)Nc1cccc(Br)c1,-14.7
19,O=C(Nc1ccc(Cl)cc1)N1CCCN(Cc2cccc(F)c2)C1,19.6
20,S=C(NCc1ccc(Cl)cc1)Nc1ccncn1,14.1
